Only some compounds are listed: those with a hit (about 14% of all), similar ones and a draw of the others.
USP30 block = human USP30 deubiquitinase inhibition. Q70CQ3. purified USP30, Ub-rhodamine cleavage fluorescence. inhibition, % at 25 µM. hit rate 5.3% among 47,000
USP8 inh = inhibitors of human USP8 deubiquitinase; inhibition, % at 20 µM; hit rate 4.2% among 47,000; P40818; purified USP8, Ub-rhodamine cleavage fluorescence, 30 min
USP10 inh = blocks human USP10 ubiquitin-rhodamine cleavage. AID 1645856. inhibition, % at 20 µM. purified USP10, Ub-rhodamine fluorescence, 60 min. hit rate 1.1% among 47,000
USP28 inh = human USP28 deubiquitinase inhibition. purified USP28, Ub-rhodamine cleavage fluorescence, 30 min. inhibition, % at 25 µM. hit rate 3% among 47,000
USP17 inh = human USP17-like deubiquitinase inhibition; A8MUK1; inhibition, % at 50 µM; purified USP17, Ub-rhodamine cleavage fluorescence, 3 h; hit rate 6.5% among 47,000
Target sequence (A8MUK1 whole entry, looked up): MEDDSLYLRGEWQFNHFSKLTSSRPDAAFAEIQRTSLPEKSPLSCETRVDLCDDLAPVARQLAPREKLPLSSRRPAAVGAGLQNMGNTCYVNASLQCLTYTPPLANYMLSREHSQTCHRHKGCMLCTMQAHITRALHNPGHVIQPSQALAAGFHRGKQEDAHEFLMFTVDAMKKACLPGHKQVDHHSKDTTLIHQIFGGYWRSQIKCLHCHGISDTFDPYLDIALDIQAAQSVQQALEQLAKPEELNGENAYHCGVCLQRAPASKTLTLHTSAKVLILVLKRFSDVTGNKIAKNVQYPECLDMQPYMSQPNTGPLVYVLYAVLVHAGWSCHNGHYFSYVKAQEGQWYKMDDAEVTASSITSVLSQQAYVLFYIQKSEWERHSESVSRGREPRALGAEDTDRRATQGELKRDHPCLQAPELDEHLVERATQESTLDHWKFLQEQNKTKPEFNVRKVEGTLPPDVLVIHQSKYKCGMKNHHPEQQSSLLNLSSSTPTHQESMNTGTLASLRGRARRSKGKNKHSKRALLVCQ
Starred values were filed as active, the others as inactive; i = inactive; nt = no result shown. Rule as the data show it: active = inhibition above about 30%; inactive = the rest.

SMILES	USP30 block	USP8 inh	USP10 inh	USP28 inh	USP17 inh
CCOC(=O)CNC(=O)c1cc2c(=O)n3ccccc3nc2s1	-34.5	-4.8	-4.2	-5.1	-8.9
O=C(O)c1cccc(NC(=O)C(Sc2cccc(NC(=O)c3cccc(Cl)c3)c2)c2ccccc2)c1 (configuration not stated)	-3.6	3.4	46.0*	26.1	41.6*
O=C(O)c1c(-c2ccoc2)ncc2c1CCN(c1ncccn1)C2	i	-23.6	-1.6	-199.0	-149.5
COCCCNC(=O)c1ccc(Cn2c(=O)c3ccccc3n(CC(=O)Nc3ccc4c(c3)OCCO4)c2=O)cc1	-3.7	31.6*	28.7	-4.4	-0.7
CCN(CC)c1ccc2nnc(CCC(=O)NC3CCCCC3)n2n1	-0.7	-3.0	0.5	-1.0	-13.5
CC1=C(c2ccc(C)c(C)c2)S(=O)(=O)NC1=NCC(=O)NCCc1ccc(C)cc1	69.0*	4.0	5.6	31.8*	14.9
FC(F)(F)c1cc(Oc2ccc(-n3cccc3)cc2)cc(C(F)(F)F)c1	-31.8	8.6	-1.3	-1.2	-0.2
COc1ccc(-c2cc(C(F)F)n3ncc(C(=O)NC(C)c4ccc(C(C)C)cc4)c3n2)cc1 (configuration not stated)	26.3	24.4	0.5	-6.2	11.7
Cc1cc(C(=O)N2CCCCC2)c2c(=O)n(Cc3ccc(C#N)cc3)c(=O)n(C)c2n1	-12.5	-2.5	1.1	-6.0	0.6
COc1cc(-c2nnc(SCC(=O)Nc3ncc4c(n3)CC(c3ccccc3)CC4=O)n2CCc2ccccc2)cc(OC)c1OC (configuration not stated)	0.6	-18.4	0.4	-4.7	nt
Cc1cc(C)cc(-n2ccn3c(CCC(=O)NC4CC4)nnc3c2=O)c1	8.3	1.3	0.0	10.6	7.5
CCC(=O)Nc1nc2cc(NS(=O)(=O)c3ccccc3C)ccc2s1	-8.4	-4.3	8.0	0.3	-8.0
O=C(O)c1cn2c3c(cccc3c1=O)CCC2	2.9	29.4	1.0	2.7	5.4
O=S1(=O)NC(=NCCc2ccc(Cl)cc2Cl)c2ccccc21	22.3	19.3	7.1	4.9	58.2*
O=S(=O)(NCc1ccccn1)c1ccc(Cc2ncc(C(F)(F)F)cc2Cl)s1	-20.1	-19.4	-0.4	-16.8	-17.6
Cn1cc(C(=O)Nc2ccc(Cl)cc2)c(S(=O)(=O)N2CCCCCC2)n1	5.8	-177.5	3.5	4.4	-20.9
Cc1cc(C)cc(N(CC(=O)NCc2ccc3c(c2)OCO3)C(=O)c2ccc3c(c2)OCCO3)c1	35.7*	12.6	9.0	18.6	23.9
O=C(CCCc1c[nH]c2ccccc12)N1CCN(C(=O)c2ccc(Cl)cc2Cl)CC1	7.3	6.3	0.6	1.6	3.1
Cc1ccc2c(c1)OCC(=O)N2Cc1nc(-c2ccccc2C)no1	-22.7	-2.9	3.3	17.1	-4.9
CCOc1ccc(C(=O)CCC(=O)Nc2cccc(S(=O)(=O)Nc3cccc(Cl)c3)c2)cc1	-47.1	-0.2	33.4*	-3.3	31.8*
CC(C)CCn1c(=O)c2ccccc2n2c(CCC(=O)NCCN3CCCC3)nnc12	-55.4	-12.4	-2.9	-4.4	-12.8
O=C(c1cc(Cl)ccc1Cl)N1CCN(c2ccc3nnc(-c4ccco4)n3n2)CC1	10.1	49.1*	-2.0	2.1	61.3*
COc1cc(C(=O)Nc2nc3ccc(S(=O)(=O)N4CCCC4)cc3s2)cc(OC)c1OC	-67.3	-7.7	-5.6	-22.2	40.4*
COc1ccc(S(=O)(=O)NC2CC(=O)N(c3ccc(F)cc3)C2)cc1 (configuration not stated)	15.0	12.0	2.9	12.1	5.5
O=C(Nc1ccccc1Sc1ncc(-c2ccc(Cl)cc2)cn1)c1ccco1	24.4	21.0	5.0	14.2	52.0*
SMILES	USP30 block	USP8 inh	USP10 inh	USP28 inh	USP17 inh
O=S1(=O)NC(=NCCc2ccc(Cl)cc2)c2ccccc21	28.8	15.1	7.3	8.5	34.7*
Cc1noc(NS(=O)(=O)c2ccc(NC(=O)COc3ccc(N(C)C(=O)c4ccc(Cl)cc4)cc3)cc2)c1C	nt	5.3	16.5	nt	-27.6
CC(=O)O[C@H]1CC[C@]2(C)[C@H]3Cc4c(O)cc5c(c4O[C@]3(C)CC[C@H]2C1(C)C)CNC5=O	-0.2	-6.8	1.2	28.6	34.2*
Fc1ccc(Cc2nc(-c3ccnc(N4CCCC4)c3)no2)cc1	0.5	-4.8	3.2	47.9*	-9.4
O=C(CSc1nnc(Cn2cnc3ccccc32)o1)Nc1ccc([N+](=O)[O-])cc1	24.9	-69.8	-0.6	12.4	63.0*
O=S(=O)(NCc1ccc2[nH]c3c(c2c1)CCCC3)c1ccccc1	-404.2	34.3*	-7.7	-100.6	-21.4
CCCCC(=O)Nc1nnc(C2CC(=O)N(c3ccc(C)cc3)C2)s1 (configuration not stated)	-0.7	52.4*	3.9	-3.7	12.4
O=C(NC1CCS(=O)(=O)C1)c1ccc(N2CCC(Cc3ccccc3)CC2)nn1 (configuration not stated)	22.7	-0.3	4.9	5.3	53.1*
CC1CSc2ccc(S(=O)(=O)Nc3cccc(Cl)c3)cc2NC1=O (configuration not stated)	3.8	12.1	9.0	9.2	8.5
c1ccc2c(c1)CCN(Cc1nc(-c3ccc(N4CCOCC4)nc3)no1)C2	-2.9	35.5*	-5.6	12.1	-1.4
O=C(NCCc1c[nH]c2ccccc12)NCc1ccc(Cl)cc1Cl	31.8*	2.5	8.8	20.9	21.1
Cc1cc(C(F)(F)F)n2nc(C3CCN(C(=O)c4cnn(C)c4C)C3)cc2n1 (configuration not stated)	-43.8	91.9*	-3.1	-18.1	50.2*
CCOc1ccc(NC(=O)Cn2cc(-c3ccccc3)c3ncn(C4CC4)c(=O)c32)cc1	-308.2	-8.6	-13.9	-15.5	-44.0
Cc1ccc(Cn2nnc3c(=O)[nH]c(C4CCN(C(=O)Cc5ccccc5)CC4)nc32)cc1	4.3	-4.2	12.1	7.1	3.4
O=S(=O)(c1ccccc1Cl)N1CCN(CCOc2ccccc2)CC1	-10.5	-13.1	3.6	-3.9	-0.1
CC(C)NS(=O)(=O)c1cccc2c(NC(=O)C(Cc3ccccc3)NC(=O)c3ccccc3)cccc12 (configuration not stated)	79.4*	23.8	5.3	1.5	6.2
O=C(Cn1cnc(S(=O)(=O)N2CCCCC2)c1)Nc1ccc2c(c1)OCO2	-23.2	59.2*	-0.2	-2.5	35.3*
Cn1c(=O)c2c(ncn2CC(=O)OCC(=O)Nc2ccc(F)c(Cl)c2)n(C)c1=O	26.3	17.0	0.9	12.5	-1.5
CCOC(=O)c1c(-c2ccc(C)o2)csc1NC(=O)COC(=O)c1cc(=O)[nH]c2ccccc12	nt	-2.0	9.0	nt	37.4*
COc1ccc(NC(=O)c2cnc(N3CCCCC3)nc2C)cc1OC	-32.6	-54.9	-3.7	44.3*	-19.0
COCC1CN(C(=O)c2ccncn2)Cc2cnn(CC3CC3)c21 (configuration not stated)	-54.9	-57.6	-6.2	-16.4	-22.6
COc1ccc(CNC(=O)Cn2cnc3c(c(C)c(C)n3-c3ccccc3)c2=O)cc1	35.6*	0.0	2.5	19.2	29.8
Cc1ccccc1CC(=O)N1CCC(c2nc3ccncc3n2C(C)C)C1 (configuration not stated)	14.8	8.7	-1.2	0.9	2.2
O=C(Cn1c(C(F)(F)F)nc2cc3c(cc21)OCCO3)NCC1CCCO1 (configuration not stated)	5.9	2.4	3.7	-7.8	-8.3
COC(=O)c1c(-c2c(Cl)cccc2Cl)noc1/C=C/Nc1ccc(C(=O)O)cc1	-35.1	26.0	-2.2	30.8*	6.8
O=C(N[C@@H]1C[C@@H](Oc2ccccc2)[C@H](O)[C@H]1N1CCCC1)c1cnc[nH]1	-22.9	0.3	-2.6	-8.5	-15.6
